Compound activity: PubChem BioAssay, National Center for Advancing Translational Sciences (NCATS)
DT40 TDP1 CPT = DT40-hTDP1 cell growth loss with CPT; Potency, µM (top dose mostly 46.2 µM), without a hit: at the highest dose activity change, negative = growth inhibition, actives largely listed as inhibitors; chicken DT40 Tdp1-/-;hTDP1 cells + 20 nM CPT, ATP luminescence, 48 h; AID 686979; 420,000 compounds, 12% hits; also: potency is read from the fitted curve at half-maximal effect; % is scaled to controls: 0 for no effect and ±100 for the full control effect; nearly all actives have a fitted effect of over 55% in size
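Chicken DT40 Tdp1-/- cells complemented with human TDP1, 400 cells/well, exposed to compounds plus 20 nM camptothecin for at least 48 h at 37 C; viability read as ATP content by CellTiter-Glo luminescence.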
IL1B secr inh = blocks inflammasome-driven IL-1 beta release; 360,000 compounds, 4.7% hits; THP-1 LPS/ATP IL-1B secretion, AlphaLISA, 16 h; active compounds read low; activity change, % at 57.5 µM; AID 743279; in the data active = activity change below about -50%; inconclusive = mostly about -30% to -49%; also: % is scaled to controls: 0 for no effect and ±100 for the full control effect
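Secreted IL-1B measured by AlphaLISA bead assay after 16 h compound exposure of THP-1 cells; compounds (final up to 57.5 uM) added 1 h before LPS (250 ng/mL) and ATP (1.25 mM) stimulation; lower signal means less secretion.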
DT40 TDP1 no CPT = qHTS for Inhibitors of human tyrosyl-DNA phosphodiesterase 1 (TDP1): qHTS in cells in absence of CPT; 420,000 compounds, 15% hits; Potency, µM (highest dose often 46.2 µM), for the others: top-dose activity change, negative = growth inhibition, actives largely listed as inhibitors; DT40 Tdp1-/- hTDP1 cells, no CPT, ATP luminescence, 48 h; also: potency is read from the fitted curve at half-maximal effect; % is scaled to controls: 0 for no effect and ±100 for the full control effect; nearly all actives have a fitted effect of over 55% in size
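Compound effects on proliferation are scored in DT40 Tdp1-/-;hTDP1 cells in the absence of CPT. ATP levels (CellTiter-Glo luminescence) are recorded after a ≥48 hr, 37 °C incubation.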
HepG2 tox = kills HepG2 cells in TGF-b inhibitor counter-screen; HepG2 CAGA-GFP viability, ATP luminescence, 18 h; Potency, µM (top dose mostly 46.1 µM), for the others: top-dose activity change, negative = cytotoxicity, actives largely listed as cytotoxic; 410,000 compounds, 0.76% hits; AID 588856; also: potency is read from the fitted curve at half-maximal effect
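CellTiter-Glo luminescence gave cytotoxicity after 18 hours at 37 degrees C. The cells were HepG2 CAGA-GFP in 1% FBS DMEM, stimulated with 500 pg/mL TGF-beta after compound addition. %Activity was normalised to no-cell wells (complete cell-killing) and DMSO (no toxicity), and curves were fitted and classified.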
ASM inhibitor = blocks human secretory acid sphingomyelinase; P17405; placental ASM, HMU-PC fluorogenic substrate, 60 min; Potency, µM (top dose mostly 57.5 µM), for inactives: at the highest dose activity change, negative = inhibition, most hits filed as inhibitors; 340,000 compounds, 0.006% hits; AID 504937; also: potency is read from the fitted curve at half-maximal effect
Target sequence (P17405 47-631 limits assumed): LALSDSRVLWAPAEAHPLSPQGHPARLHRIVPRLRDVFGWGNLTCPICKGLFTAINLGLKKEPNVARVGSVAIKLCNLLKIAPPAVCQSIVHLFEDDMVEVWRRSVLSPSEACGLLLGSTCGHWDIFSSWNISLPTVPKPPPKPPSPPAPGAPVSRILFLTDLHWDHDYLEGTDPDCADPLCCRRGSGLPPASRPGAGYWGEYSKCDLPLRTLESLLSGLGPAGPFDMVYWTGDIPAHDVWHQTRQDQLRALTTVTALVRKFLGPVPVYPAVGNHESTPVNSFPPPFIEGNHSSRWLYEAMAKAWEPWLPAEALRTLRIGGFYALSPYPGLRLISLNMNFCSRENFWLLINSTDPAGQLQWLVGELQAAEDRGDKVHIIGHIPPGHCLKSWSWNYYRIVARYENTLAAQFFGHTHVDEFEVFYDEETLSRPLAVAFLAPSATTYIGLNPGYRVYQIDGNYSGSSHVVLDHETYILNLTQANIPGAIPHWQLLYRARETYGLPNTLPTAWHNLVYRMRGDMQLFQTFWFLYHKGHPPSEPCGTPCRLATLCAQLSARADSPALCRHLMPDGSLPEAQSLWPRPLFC
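HMU-PC0 cleavage (9 uM final) by human placental ASM, 60 min at 37 °C following 10 min compound exposure at RT; stopped at pH 10, fluorescence Ex 386/Em 447 nm.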
TGFb inhibitor = TGF-b pathway inhibition; HepG2 CAGA-GFP TGF-b/SMAD3 reporter, GFP fluorescence, 18 h; TGF-beta stimulated, 500 pg/mL final; Potency, µM (top dose mostly 46.1 µM), without a hit: at the highest dose activity, negative = inhibition, actives largely listed as inhibitors; 410,000 compounds, 1.2% hits; also: potency is read from the fitted curve at half-maximal effect; % is scaled to controls: 0 for no effect and ±100 for the full control effect; nearly all actives have a fitted effect of over 65% in size
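First, reporter cells (HEPG2 CAGA-GFP) rested 2 h at 37 degrees C. Next, compounds were pinned in and TGF-beta added to 500 pg/mL final. After 18 h, GFP was imaged per cell and summed per well.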
Numbers without * were called inactive; i = inactive; ? = inconclusive; / = no result shown; [ ] = remark or other dose. In the library only some 19% were active in any assay of this set; here they are far more common. Unless noted, calls follow the shape of the dose curve; as a rule, active = well fitted curve in the direction sought with a large enough effect; inconclusive = small, poorly fitted or top-dose-only effect, or another doubt; inactive = no such curve, though single readings can be large; an effect the other way counts as inactive or inconclusive.

SMILES	DT40 TDP1 CPT	IL1B secr inh	DT40 TDP1 no CPT	HepG2 tox	ASM inhibitor	TGFb inhibitor
CCc1ccc(S(=O)(=O)/N=C2\C=C(Nc3ccc(O)cc3)C(=O)c3ccccc32)cc1	4.1µM*	-103*	3.3µM*	1.1µM*	-27%	0.89µM*
COc1ccc(-c2oc3ccc(N4CCOCC4)cc3c2C#CC2(O)CCCCC2)cc1	?	11	16µM*	-66%	92%	?
COC(=O)c1[nH]c2cc(OC)c(OC)cc2c1NC(=O)CN1C[C@H]2C[C@@H](C1)c1cccc(=O)n1C2	18%	7	-1%	3%	4%	-5%
Cc1ccc(S(=O)(=O)N2CCOCC2)cc1NC(=O)COC(=O)COc1ccc(C#N)cc1	-20%	15	?	0%	/	-11%
COc1ccccc1-c1cc(C(=O)Nc2cc(C)n(Cc3ccc(Cl)cc3)n2)no1	?	5	-17%	-30%	-2%	1%
O=C(/C(N=Nc1cccc(C(F)(F)F)c1)=C(/O)c1cccs1)C(F)(F)F	?	-62*	21µM*	-41%	-20%	13µM*
COCCN1Cc2cccc(C(=O)NCCCN3CCCC3=O)c2C1=O	1%	12	25%	9%	-2%	2%
Oc1ccc(N=Cc2cc(Br)c(N3CCOCC3)o2)cc1	?	0	21µM*	3%	0%	11%
CCc1ccc(Nc2sc(C(=O)c3ccccc3)c(N)c2S(C)(=O)=O)cc1	?	/	?	-32%	/	-12%
CCN(CC)c1ccc(/C=C2/SC(=O)N(C(C)C)C2=O)o1	-91%	-94*	2.3µM*	-111%	-4%	142%
CCOc1cccc(C(=O)Nc2ccc(NC(=O)c3ccccc3)c(C)c2)c1	?	-22	?	7%	-1%	-2%
COc1cc2c(c(OC)c1OC)-c1ccc(N(C)CC(OC)OC)c(=O)cc1[C@@H](NC(C)=O)CC2	1.3µM*	74	0.65µM*	0%	-6%	?
Cc1nc(S(=O)(=O)N(C)c2ccccc2)c(C#N)c(C)c1Cl	23µM*	?	23µM*	-38%	4%	?
Cc1ccc2nc(-c3ccc(SCC(=O)N4CCc5ccccc54)nc3)[nH]c2c1	?	21	13µM*	0%	-9%	?
COc1ccc(N(CC(=O)Nc2ccc3c(c2)OCCO3)S(=O)(=O)c2cccc(C)c2)cc1	26µM*	-9	?	-13%	0%	-28%
C=CC(=O)Nc1sc2c(c1C(N)=O)CCCC2	15µM*	-109*	?	-53%	-1%	16µM*
COc1ccc(C2c3cc(OC)c(OC)cc3CC(=O)N2c2ccc(C)c(F)c2)cc1 (stereo not drawn)	3.3µM*	/	3.7µM*	-25%	/	?
S=c1nc2ccccc2c2nc(-c3ccccc3)[nH]n12	21µM*	26	9.2µM*	-26%	6%	?
Oc1ccc(Br)cc1-c1n[nH]c(=S)n1Cc1ccccc1	-11%	-6	-29%	-10%	-22%	0%
O=[n+]1cc(-c2ccc(Br)cc2)n([O-])c2c1CCC2	?	20	?	15%	0%	4%
O=C(NNc1ccccc1F)c1cccs1	-20%	/	?	/	/	/
Cn1c(=O)c2cc(NC(=S)NC3CC3)ccc2n1Cc1cccc(C(F)(F)F)c1	-23%	34	?	5%	/	46%
CC(=O)Nc1ccccc1C(=O)N1CC2(C)CC1CC(C)(C)C2 (stereo not drawn)	-5%	9	-1%	3%	4%	6%
COc1ccc(OCC(=O)Nc2ccc(N3CCN(C(=O)c4ccccc4)CC3)c(Cl)c2)cc1	?	i	12µM*	0%	-5%	-21%
Cc1cccc(-c2noc(CN(C(=O)c3ccc4c(c3)OCO4)C(C)C)n2)c1	18µM*	-13	?	3%	-2%	37%
SMILES	DT40 TDP1 CPT	IL1B secr inh	DT40 TDP1 no CPT	HepG2 tox	ASM inhibitor	TGFb inhibitor
Cc1cc2c(c(-c3cnccn3)c1)OC(CNC(=O)c1ccc(-n3nc(C)cc3C)cc1)C2 (stereo not drawn)	12%[9.04 µM]	/	-16%	/	/	/
COc1cccc(Cn2cccc(NC(=O)Nc3ccc(C#N)cc3)c2=O)c1	18µM*	-4	8.2µM*	-31%	-3%	?
CCCCC(=O)Nc1ccc(C(=O)Nc2ccc(S(=O)(=O)Nc3nccc(C)n3)cc2)cc1	-23%	16	10%	-1%	0%	0%
CC1CCCC(NC(=O)Cn2c(Cl)nc3c2c(=O)n(C)c(=O)n3C)C1C (stereo not drawn)	?	31	21µM*	0%	5%	16%
CCc1ccc(CNC(=O)C2CCN(c3nnc(-n4c(C)ccc4C)s3)CC2)cc1	?	/	8.2µM*	-35%	/	/
Cc1ccc(Cl)cc1N1CCN(C(=O)Cn2cnc3onc(-c4ccc(F)cc4)c3c2=O)CC1	18µM*	/	18µM*	-7%	/	-2%
Cc1ccc2nc3n(c(=O)c2c1)-c1cc2ccccc2cc1C(=O)NC3Cc1ccc(O)cc1 (stereo not drawn)	-8%	28	-14%	-2%	/	?
Cc1sc(NC(=O)C2CSC3(C)CCC(=O)N23)nc1-c1ccc(F)cc1 (stereo not drawn)	15µM*	0	18µM*	-23%	-1%	?
C=CCOc1ccc(CN(C)CC(=O)Nc2ccccc2[N+](=O)[O-])cc1	?	8	21µM*	2%	-2%	6%
CCOC(=O)c1sc(NC(=O)CCc2ccccc2)nc1C	1.8µM*	-9	1.2µM*	-26%	6%	31%
CCOC(=O)c1cc(-c2ccc(OC)cc2)n(CCC(=O)NC2CCCCC2)c1C	21µM*	/	16µM*	-16%	/	?
